# TrxR1 inh: qHTS Assay for Inhibitors of Mammalian Selenoprotein Thioredoxin Reductase 1 (TrxR1): qHTS; recombinant rTrxR1, NADPH fluorescence consumption, selenite substrate; Potency, µM (doses to about 114 µM), inactives show at the highest dose activity change, negative = inhibition, actives largely listed as inhibitors; 1% of 390,000 active; AID 588453, 2011; note: % is set by controls: 0 for no effect and ±100 for the full control effect; nearly all actives have a fitted effect of over 65% in size
#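 Rat TrxR1 (90 nM in the dispensed reagent) was pre-reduced with 400 uM NADPH for 5 min at room temperature, then incubated with compound for 15 min. After 400 uM selenite was added, NADPH fluorescence (Ex 340/Em 450 nm) was followed for 8 min.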
# TrxR1 substrate: qHTS Assay for Substrates of Mammalian Selenoprotein Thioredoxin Reductase 1 (TrxR1): qHTS; Thioredoxin reductase 1, cytoplasmic (Rattus norvegicus), O89049; purified TrxR1 substrate turnover, NADPH consumption readout; Potency, µM (top dose mostly 114 µM), for the others: top-dose activity change, negative = substrate turnover; 0.01% of 390,000 active; AID 588456, 2011; note: % is set by controls: 0 for no effect and ±100 for the full control effect; nearly all actives have a fitted effect of over 50% in size
#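 Rat TrxR1, dispensed at 90 nM, was prereduced with 400 uM NADPH (final) for 5 min at ~22 deg C, then incubated with compound 15 min before 400 uM selenite. A first-read NADPH fluorescence drop versus no-compound background flagged substrates.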
# GALK inhibitor: qHTS Assay for Inhibitors of Human Galactokinase (GALK); Purified GALK, Kinase-Glo residual ATP luminescence; Potency, µM (highest dose often 57.5 µM), for inactives: at the highest dose activity change, negative = inhibition, actives largely listed as inhibitors; 0.007% of 270,000 active; P51570; note: % is set by controls: 0 for no effect and ±100 for the full control effect
# Target sequence (P51570 whole entry, looked up): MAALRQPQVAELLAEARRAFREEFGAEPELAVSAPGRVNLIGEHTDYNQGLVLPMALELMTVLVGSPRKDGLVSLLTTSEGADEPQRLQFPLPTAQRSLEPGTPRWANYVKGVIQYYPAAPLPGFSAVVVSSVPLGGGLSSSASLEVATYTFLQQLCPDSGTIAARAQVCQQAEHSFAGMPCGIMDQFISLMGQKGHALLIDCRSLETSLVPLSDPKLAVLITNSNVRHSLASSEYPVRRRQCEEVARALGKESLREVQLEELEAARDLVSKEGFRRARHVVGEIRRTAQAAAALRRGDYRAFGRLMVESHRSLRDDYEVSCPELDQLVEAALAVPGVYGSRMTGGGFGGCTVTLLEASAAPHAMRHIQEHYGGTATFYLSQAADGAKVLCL
#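 Luminescence from leftover ATP (Ultra-Glo luciferase/luciferin) served as read-out after a 1 h room-temperature reaction of 5 nM GALK with 35 uM ATP and 100 uM galactose.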
# Nrf2 block: Nrf2 qHTS screen for inhibitors | A549 ARE-Fluc reporter, luciferase luminescence, 18-24 h | Potency, µM (series often up to 46 µM), for inactives: at the top dose activity change, negative = inhibition, actives largely listed as inhibitors | 2.1% of 360,000 active; note: % is set by controls: 0 for no effect and ±100 for the full control effect; nearly all actives have a fitted effect of over 60% in size
#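 A549 ARE_Fluc cells, 5000/well, 5% FBS OPTI-MEM; compounds in dose-response, 18-24 h at 37 °C/5% CO2; CellTiter-Fluor viability read (Ex 405/Em 525), then BugLite luciferase luminescence = Nrf2 activity.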
# Nrf2 activator: qHTS of Nrf2 Activators; AREc32 ARE-luciferase reporter (MCF7-derived line), luminescence, 24 h; Potency, µM (titrated, usually from 46.1 µM), without a hit: top-dose activation, usual class: activators; 0.31% of 410,000 active; note: % of control where 0% means no effect; nearly all actives have a fitted effect of over 65% in size
#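 ARE-driven firefly luciferase activity in AREc32 cells measured after a 24 hr compound exposure at 37 deg C, using Steady-Glo reagent and a 30 min room-temperature hold.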
# A549 tox-1: Nrf2 qHTS screen for inhibitors: counterscreen for cytotoxicity. 0.16% of 390,000 active. Potency, µM (series often up to 46 µM), without a hit: at the top dose activity change, negative = cytotoxicity, usual class: inhibitors. A549 ARE-Fluc cells, CellTiter-Fluor viability, 18-24 h; note: % is set by controls: 0 for no effect and ±100 for the full control effect
#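 A549 ARE_Fluc cells in 5% FBS OPTI-MEM were exposed to compounds in concentration-response for 18-24 h at 37 deg C. Viability was read by CellTiter-Fluor fluorescence (Ex 405/Em 525) after 30 min, before the luciferase read.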
# FLuc counter 3: Nrf2 qHTS screen for inhibitors: Purified Fluc Biochemical Counterscreen for Hit Validation. shares compounds with Nrf2 block. purified firefly luciferase, luminescence inhibition. Potency, µM (doses to about 57.5 µM), inactives show at the top dose activity change, negative = inhibition, actives largely listed as inhibitors. 4% of 1,400 active; note: % is set by controls: 0 for no effect and ±100 for the full control effect; nearly all actives have a fitted effect of over 65% in size
# A549 tox-2: Nrf2 qHTS screen for inhibitors: A549 ARE-Fluc Cytotoxicity Counterscreen for Hit Validation; A549 ARE-Fluc cells, cytotoxicity counterscreen; Potency, µM (highest dose often 46.1 µM), for the others: top-dose activity change, negative = cytotoxicity, most hits filed as inhibitors; shares compounds with Nrf2 block; 2% of 1,400 active;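 note: cells exposed to compounds for 18 to 24 hours; % is set by controls: 0 for no effect and ±100 for the full control effect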
# Nrf2 ARE inh: Nrf2 qHTS screen for inhibitors: Nrf2 A549 ARE-Fluc Confirmation Assay for Hit Validation | shares compounds with Nrf2 block | A549 ARE-firefly luciferase reporter, luminescence | Potency, µM (top dose mostly 46.1 µM), for the others: at the top dose activity change, negative = inhibition, hits mostly inhibitors | 74% of 1,400 active; note: % is set by controls: 0 for no effect and ±100 for the full control effect; nearly all actives have a fitted effect of over 65% in size
# * = called active by the depositor; ? = inconclusive; nt = no result given; [ ] = remark or other dose. Most compounds without a hit are left out; they make up all but 3% or so of the library. Calls come from the whole dose curve; as a rule, active = well fitted curve in the direction sought with a large enough effect; inconclusive = small, poorly fitted or top-dose-only effect, or another doubt; inactive = no such curve, though single readings can be large; an effect the other way counts as inactive or inconclusive. Potency is the fitted concentration of half-maximal effect.
SMILES,TrxR1 inh,TrxR1 substrate,GALK inhibitor,Nrf2 block,Nrf2 activator,A549 tox-1,FLuc counter 3,A549 tox-2,Nrf2 ARE inh
Cc1nc(C)c(CCNS(=O)(=O)c2ccc(F)cc2)s1,15%[57.1 µM],-2%[57.1 µM],nt,nt,-1%,1%,nt,nt,nt
CC1CCCCN1S(=O)(=O)c1ccc(C(=O)Nc2nnc(-c3ccccc3Cl)o2)cc1 (configuration not stated),2%[57.1 µM],-2%[57.1 µM],1%,5.2µM*,0%,?,-2%,?,6.5µM*
CC(O)c1nc2ccccc2[nH]1 (configuration not stated),8%,-1%,nt,nt,nt,nt,nt,nt,nt
O=C(N/N=C(\c1ccccc1)c1cccnc1)c1cccc(F)c1,17%[57.1 µM],-5%[57.1 µM],-2%,7.3µM*,?,?,-20%,?,1.8µM*
COC(=O)C1=C(C)N(Cc2ccccc2)C(=O)N[C@H]1c1cccc(C(F)(F)F)c1,8%,-11%,0%,?,5%,4%,nt,nt,nt
CCC(=O)NC(c1ccc(C)s1)c1cc(Cl)c2cccnc2c1O (configuration not stated),nt,nt,nt,2%,nt,-7%,nt,nt,nt
CC(C)(C)OC(=O)NCc1nnc(C(C(=O)OCc2ccccc2)c2ccccc2)s1 (configuration not stated),nt,nt,nt,16%,nt,-4%,nt,nt,nt
O=C(NC(=S)Nc1ccc(Cc2ccncc2)cc1)c1ccc(F)cc1,?,2%,6%,5.8µM*,4%,0%,-17%,7%,?
Cc1ccc(NC(=O)CCCc2nnc3n(C)c(=O)c4sccc4n23)cc1C,7%,5%,nt,0%,1%,3%,nt,nt,nt
COc1ccc(-c2ccc(OC)c(C3C4C=CCC(C)C4C(=O)N3Cc3ccccc3)c2)cc1 (configuration not stated),-4%,-2%,nt,?,nt,-1%,nt,nt,nt
Cc1cc(F)ccc1NC(=O)CN(C)S(=O)(=O)c1ccc(C(=O)N2CCOCC2)s1,9%[57.1 µM],-2%[57.1 µM],nt,nt,-1%,9%,nt,nt,nt
COc1cccc(Cn2ncc3c4sc(C)cc4n(C)c3c2=O)c1,nt,nt,nt,-20%,nt,-3%,nt,nt,nt
CC1CCN(c2c(NCc3ccc(C(=O)N4c5ccccc5CC4C)cc3)c(=O)c2=O)CC1 (configuration not stated),?,-18%,-1%,9.2µM*,3%,-19%,-24%,-21%,2.1µM*
CC(=O)[C@H]1CC[C@H]2[C@@H]3C[C@H](C)C4=CC(=O)CC[C@]4(C)[C@H]3[C@@H](O)C[C@]12C,13%,3%,0%,0.058µM*,0%,0%,0%,-4%,0.15µM*
Cc1nc2c(-c3ccccc3)c(C)[nH]n2c(=O)c1Cc1ccc(C(C)C)cc1,11%,5%[11.4 µM],nt,4.6µM*,-1%,?,3%,-21%,5.8µM*
Cc1c(/C=N/NC(=O)c2cccnc2)c2ccccn2c1C(=O)c1ccc(F)cc1,nt,nt,2%,nt,nt,nt,nt,nt,nt
O=C(NCc1nnc(SCC(=O)N2CCCc3ccccc32)n1-c1ccccc1)c1cccc2ccccc12,2%[57.1 µM],1%[57.1 µM],0%,2.6µM*,0%,-11%,-1%,-18%,10µM*
CNc1cccnc1C=NNC(N)=S,-23%[11.4 µM],17%[57.1 µM],nt,0.58µM*,0%,?,-23%,-13%,1.5µM*
COC(=O)CCn1nnc(-c2ccc(C(C)C)cc2)n1,-7%,-9%,0%,0.52µM*,-2%,-1%,11µM*,-1%,0.58µM*
CN(Cc1cnc2nc(N)nc(N)c2n1)c1ccc(C(=O)NC(CCC(=O)O)C(=O)O)c2ccccc12 (configuration not stated),-2%[11.4 µM],18%[57.1 µM],nt,0.041µM*,0%,-23%,-20%,-18%,0.033µM*
C[C@H](NC(N)=O)C(=O)N1CCN(S(=O)(=O)c2ccc3ccccc3c2)CC1,13%,-2%,-1%,6%,0%,1%,nt,nt,nt
Cc1ccc2oc(=O)c3cc(C(=O)Nc4ccc(F)cc4F)sc3c2c1,29%,11%,nt,16%,-1%,-2%,nt,nt,nt
O=C(Cn1nnc(-c2ccc(C(F)(F)F)cc2)n1)NCCc1ccccc1,11%,8%[11.4 µM],nt,-11%,0%,-1%,nt,nt,nt
Cc1cc(C)nc(SCC(=O)Nc2ccnc3ccccc23)n1,37%[57.1 µM],-9%[57.1 µM],0%,1.2µM*,3%,?,-2%,-9%,-24%
CCc1ccc(NC(=O)C(C)n2nc(C)c([N+](=O)[O-])c2C)cc1 (configuration not stated),36%[57.1 µM],-12%[57.1 µM],-8%,-7%,-1%,4%,nt,nt,nt
COc1ccc(CNC(=O)CN2C(=O)CCn3nc(-c4cn(C)c5ccccc45)cc32)cc1,17%[57.1 µM],-1%[57.1 µM],nt,nt,1%,0%,nt,nt,nt
CCOC(=O)C(=CNc1cc(C)nn1-c1ccc(C)cc1)C(=O)OCC,-13%,-12%,0%,?,0%,-19%,nt,nt,nt
CCOc1ccc(S(=O)(=O)N(CC)CC(=O)NCc2cccnc2)cc1,-4%[57.1 µM],-4%[57.1 µM],4%,-3%,0%,4%,nt,nt,nt
CCN(CC)C(=O)CSc1n[nH]c(=O)n1CCc1ccccc1,15%,3%,5%,-9%,0%,2%,nt,nt,nt

# Source: PubChem (National Center for Advancing Translational Sciences (NCATS))
